The record followed here is ChEMBL document CHEMBL4513216, “Probing the Open Global Health Chemical Diversity Library for Multistage-Active Starting Points for Next-Generation Antimalarials” (ACS Infect Dis, 2020).

Among all 69,000 compounds or so, about 8,600 (12%) showed an effect of 50% or more. This excerpt belongs to a sample that is enriched for strong results.

The subject of this experiment is Plasmodium berghei. Put plainly: Screen against P. berghei liver stage (PbLuc), transformed with Luciferase, at 10uM. The settings on record: tested at 10 uM. The experiment is classed as functional, HepG2.
Turning to `O=C(Nc1ccccc1F)C1=NN(c2ccccc2)C(=O)CN1`, the INHIBITION is on record as -73.1%.

Consider `Cc1nc(-c2ccoc2)n(CC(=O)NCC(C)C)c1C`, for which the INHIBITION is -8.28%.

With `N#Cc1ccc(CN(CC(N)=O)C2CCCC2)c(Br)c1`, the INHIBITION amounted to 90.2%.

As to `CC(C)c1cc(C(=O)N2CCN(Cc3ccc(C#N)cc3)CC2)n[nH]1`, the INHIBITION is 82.5%.

With `COc1cc(C2Nc3cc(Cl)ccc3C3=NCCN32)cc(OC)c1OC` (configuration not stated), the INHIBITION was found to be 38.8%.

For `COc1ccc(OC)c(-n2cnnc2CN)c1`, the INHIBITION is given as 45.7%.

As for `CC(=O)Nc1cc2c(cc1C)OCO2`, the INHIBITION is listed as 19.3%.

As for `O=c1[nH]nc2nc(N3CCSCC3)ccn12`, the INHIBITION is reported as 9.96%.

As to `COCCN1CCO[C@@H]2CN(C(=O)NCc3cccnc3)CC[C@@H]2C1`, the INHIBITION was 29.8%.

Consider `CCCSCC(=O)N1C[C@H]2CC[C@@H](C1)N(Cc1ccccn1)C2=O`, for which the INHIBITION was 35.9%.

Consider `CC1CN(CC(=O)NC(C2CC2)C2CC2)CCN1Cc1nccn1C` (configuration not stated), for which the INHIBITION turned out to be -43.05%.

Regarding `COc1ncccc1C1CC(=O)Nc2cc(NS(C)(=O)=O)ccc21` (configuration not stated), the INHIBITION came to 10.1%.

Regarding `CCc1nc(C(=O)N2CCCC2)nn1-c1ccccc1Cl`, the INHIBITION came out at 67.3%.

For the compound `CCOc1ccc(CN(C)C(=O)c2nc(N3CCCC3)ncc2Cl)cc1`, the INHIBITION is listed as 24.8%.

On to `Fc1cnc(N2CCO[C@H]3CN(CC4CCOC4)C[C@H]32)nc1` (some centres not stated), for which the INHIBITION is given as 43.1%.

With `COc1cc(N2CC[C@@H](O)[C@@H]2Cc2ccccc2)ncn1`, the INHIBITION is listed as 92.8%.

Take `CC1CCN(C(=O)C2(Cc3cc(C4CCOC4)no3)CCNCC2)CC1` (configuration not stated): the INHIBITION was 32.3%.

On to `CCc1nc(NCCc2c(C)nn(CC)c2C)c2cnn(C)c2n1`, for which the INHIBITION was 65.7%.

On to `CN(C)CC1CN(Cc2coc(-c3ccccc3Cl)n2)CCO1` (configuration not stated), for which the INHIBITION amounted to 25.3%.

As to `COCCNC(=O)[C@H]1CN(Cc2scnc2C)C[C@H]2OCC[C@@H]12`, the INHIBITION amounted to -44.8%.

In the case of `c1coc(CN2CCCC3(COCCN(Cc4c[nH]nn4)C3)C2)c1` (configuration not stated), the INHIBITION amounted to 4.92%.

Consider `CC(C)N1CCc2[nH]nc(C(=O)N3CCOCC3)c2C1`, for which the INHIBITION is -1.12%.

Regarding `O=S(=O)(c1ccc(F)cc1)N1CCN(CCCn2ccnc2)CC1`, the INHIBITION is listed as -49.3%.

Take `O=C(Cc1cnc(-c2c(Cl)cccc2Cl)s1)N1CCOCC1`: the INHIBITION is 19.3%.

`COc1c(CNCCNC(=O)c2ccc(C)cc2)c(C)nn1C`: the INHIBITION worked out at 52.7%.

`CS(=O)(=O)Nc1ccn(Cc2cccc(F)c2)n1`: the INHIBITION is listed as 49.1%.

Regarding `COC(=O)c1ncccc1N1CCCCC1`, the INHIBITION was found to be 89.1%.

Turning to `CC(=O)N1CCC2(CC1)C(=O)N(CC1CCN(C)CC1)c1ccccc12`, the INHIBITION came to -4.82%.

`Cc1cnn(CC2CCCN2Cc2cn3ccsc3n2)c1` (configuration not stated): the INHIBITION is given as 37.9%.

With `CNC(=O)c1ccc(C2CN(C(=O)c3coc(C)n3)CCO2)nc1` (configuration not stated), the INHIBITION was -24.1%.

Turning to `O=C(N1CCOCC(O)C1)C1(c2ccc(Cl)cc2)CCC1` (configuration not stated), the INHIBITION is on record as 0.0996%.

Take `COc1ccc(S(=O)(=O)NC(=O)COC2CCCCC2)cc1`: the INHIBITION is listed as 14.1%.

As to `Cc1cccc(CN2CC[C@@H]3[C@@H](CO[C@H]3CNc3ncccn3)C2)n1`, the INHIBITION stood at 18.4%.

As for `CN(C)[C@@H]1CCN(CC2CC2)[C@H]1Cc1cnn(C)c1`, the INHIBITION worked out at 1.94%.

Regarding `COc1cccc(CNCCc2cccc(C(N)=O)c2)c1`, the INHIBITION is on record as -0.758%.

For the compound `Cc1cccc(CNC2CC(=O)N(Cc3cccc(F)c3)C2)c1` (configuration not stated), the INHIBITION came to 13.87%.

Regarding `Cn1nc(C(=O)NCc2cccs2)c2c1CCS(=O)(=O)C2`, the INHIBITION is 23.4%.

Consider `c1csc(CN2Cc3nccn3CC(Cn3cncn3)C2)n1` (configuration not stated), for which the INHIBITION is reported as 28.5%.

For the compound `NS(=O)(=O)CCNC(=O)c1nnn(-c2ccc(F)cc2)c1C1CC1`, the INHIBITION is recorded as 36.8%.

Take `Cc1noc(C)c1CN1CCc2c(CNc3nccs3)n[nH]c2C1`: the INHIBITION came out at 46.6%.

As to `COc1ccc(CN(C(=O)C2CCCO2)c2ccncc2)cc1` (configuration not stated), the INHIBITION was 27.5%.

Take `CN(Cc1nnc2ccccn12)C(=O)CCNC(=O)C(C)(C)C`: the INHIBITION is listed as 8.77%.

In the case of `Cc1cccc(C(=O)NCc2ccc(N3CCCCC3)nc2)n1`, the INHIBITION stood at 8.48%.

As to `Cc1cc(C2CCCN(C(=O)Cc3csc(C(C)C)n3)C2)n[nH]1` (configuration not stated), the INHIBITION is given as -23.8%.

For the compound `COc1ccc(-c2cc(C3CCOC3)c(C#N)c(N)n2)cn1` (configuration not stated), the INHIBITION is 6.69%.

Regarding `CC(C)N1C(=O)CC(N2CCN(c3ccc(F)cc3)CC2)C1=O` (configuration not stated), the INHIBITION stood at 14.3%.

As to `CC(C)N(C(=O)CN(C)C1CCc2ccccc21)C(C)C` (configuration not stated), the INHIBITION worked out at -30.96%.

Take `NC1CCCN(C(=O)c2csc(-c3ccc(C(F)(F)F)cc3)n2)CC1` (configuration not stated): the INHIBITION turned out to be 32.4%.

Consider `CN(CC(=O)N(C)C1CCCCC1)C1CCc2ccccc21` (configuration not stated), for which the INHIBITION was found to be 37.2%.

For the compound `COc1ccc(Cl)cc1NCC(=O)NCc1cccnc1OC`, the INHIBITION is given as -12.2%.

For the compound `COCCN(CCOC)c1ncc(C#N)cc1Cl`, the INHIBITION is given as -2.39%.

In the case of `COC(C)(C)CC(C)NCc1cc(-c2ccco2)on1` (configuration not stated), the INHIBITION was 29.2%.
